Compounds with a hit are over-represented: about 18% of the library has one in this group of screens.
TDP1 inh = TDP1 (human) enzyme inhibition; Q9NUW8; recombinant TDP1, AlphaScreen DNA substrate cleavage; Potency, µM (series often up to 130 µM), actives largely listed as inhibitors; 350,000 tested, 0.28% active; AID 485290; note: nearly all actives have a fitted effect of over 40% in size
Target sequence (Q9NUW8 whole entry, looked up): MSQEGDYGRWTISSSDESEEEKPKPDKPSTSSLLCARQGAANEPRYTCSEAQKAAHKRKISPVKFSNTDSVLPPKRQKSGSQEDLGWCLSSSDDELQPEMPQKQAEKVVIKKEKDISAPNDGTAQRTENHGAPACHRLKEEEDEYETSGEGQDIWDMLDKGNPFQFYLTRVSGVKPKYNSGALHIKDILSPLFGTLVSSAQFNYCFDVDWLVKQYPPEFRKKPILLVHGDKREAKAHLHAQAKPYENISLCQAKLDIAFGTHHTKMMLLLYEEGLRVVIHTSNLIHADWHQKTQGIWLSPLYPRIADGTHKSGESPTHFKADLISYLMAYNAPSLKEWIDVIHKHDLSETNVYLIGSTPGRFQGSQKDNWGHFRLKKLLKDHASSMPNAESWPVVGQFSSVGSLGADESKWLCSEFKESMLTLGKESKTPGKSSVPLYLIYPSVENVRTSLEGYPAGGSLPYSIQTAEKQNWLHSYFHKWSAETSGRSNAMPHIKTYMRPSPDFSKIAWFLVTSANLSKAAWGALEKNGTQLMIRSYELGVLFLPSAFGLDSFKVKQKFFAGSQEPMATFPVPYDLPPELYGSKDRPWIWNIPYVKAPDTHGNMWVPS
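Tdp1 1 nM final; 15 min RT w/ cpd; substrate 15 nM, 5 min; beads 10 ug/ml, 10 min; AlphaScreen read. Neg ctrl: no enzyme.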
HepG2 tox = HepG2 cytotoxicity, counter-screen for TGF-b inhibitors; HepG2 CAGA-GFP viability, ATP luminescence, 18 h; Potency, µM (doses to about 46.1 µM), most hits filed as cytotoxic; 410,000 tested, 0.76% active
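CellTiter-Glo luminescence gave cytotoxicity after 18 hours at 37 degrees C. The cells were HepG2 CAGA-GFP in 1% FBS DMEM, stimulated with 500 pg/mL TGF-beta after compound addition. %Activity was normalised to no-cell wells (complete cell-killing) and DMSO (no toxicity), and curves were fitted and classified.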
TDP1 cell noCPT = qHTS for Inhibitors of human tyrosyl-DNA phosphodiesterase 1 (TDP1): qHTS in cells in absence of CPT. Potency, µM (top dose mostly 46.2 µM), hits mostly inhibitors. DT40 Tdp1-/- hTDP1 cells, no CPT, ATP luminescence, 48 h. AID 686978, 2013. 420,000 tested, 15% active; note: nearly all actives have a fitted effect of over 55% in size
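Chicken DT40 Tdp1-/- cells complemented with human TDP1, screened without camptothecin (DMSO vehicle only), 400 cells/well. Compounds pin-transferred, cells incubated at 37 °C for at least 48 hr. Growth read as ATP-dependent luminescence (CellTiter-Glo, 30 min at RT).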
TGFb SMAD3 inh = blocks TGF-b signaling. AID 588855. 410,000 tested, 1.2% active. Potency, µM (titrated, usually from 46.1 µM), usual class: inhibitors. HepG2 CAGA-GFP TGF-b/SMAD3 reporter, GFP fluorescence, 18 h; TGF-beta stimulated, 500 pg/mL final; note: nearly all actives have a fitted effect of over 65% in size
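Cell-based qHTS in HEPG2 carrying a CAGA-GFP Smad reporter; compounds added before 500 pg/mL final TGF-beta, 18 h incubation at 37 degrees C, GFP fluorescence quantified per cell by imaging cytometry.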
IL-1B inflam inh = inhibitors of inflammasome signaling (IL-1 beta secretion); THP-1 LPS/ATP IL-1B secretion, AlphaLISA, 16 h; hits give low values; activity change, % at 57.5 µM; 360,000 tested, 4.7% active; AID 743279; in the data active = activity change below about -50%; inconclusive = mostly about -30% to -49%
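Secreted IL-1B measured by AlphaLISA bead assay after 16 h compound exposure of THP-1 cells; compounds (final up to 57.5 uM) added 1 h before LPS (250 ng/mL) and ATP (1.25 mM) stimulation; lower signal means less secretion.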
TDP1 cell CPT = growth inhibition of DT40 Tdp1-/-;hTDP1 cells with camptothecin (screen for TDP1 inhibitors) | chicken DT40 Tdp1-/-;hTDP1 cells + 20 nM CPT, ATP luminescence, 48 h | AID 686979 | Potency, µM (top dose mostly 46.2 µM), usual class: inhibitors | 420,000 tested, 12% active; note: nearly all actives have a fitted effect of over 55% in size
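Cell growth measured by CellTiter-Glo luminescence after a minimum 48 h, 37 C compound exposure with 20 nM CPT in Tdp1-knockout DT40 cells stably expressing hTDP1, seeded 400/well; qHTS titration format.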
Of the large screens only hits and unclear results are named; the others gave an inactive call. Unless noted, calls come from the whole dose curve; as a rule, active = well fitted curve in the direction sought with a large enough effect; inconclusive = small, poorly fitted or top-dose-only effect, or another doubt; inactive = no such curve, though single readings can be large; an effect the other way counts as inactive or inconclusive.

O=C(Nc1ccc2c(c1)OCCO2)c1ccc(Cl)cc1	TDP1 cell noCPT 21µM, TDP1 cell CPT inconclusive (no result: TDP1 inh)
CC1(C)CN(C2CCCCC2)C(=O)[C@H]1CC(=O)Nc1ccc(Br)cc1	TDP1 cell noCPT 18µM, TDP1 cell CPT inconclusive (no result: TDP1 inh)
COc1ccccc1N1CCN(c2ncnc3c2cnn3C)CC1	TDP1 cell noCPT 18µM, TDP1 cell CPT inconclusive (no result: IL-1B inflam inh)
COCCCOc1cc(NCc2ccccc2)c2ncn(C(C)C)c2c1	none
CC1=C(C(=O)N(C(C)C)C(C)C)CC(CC(=O)NC2CC2)C(=O)N1CCC1=CCCCC1 (configuration not stated)	TDP1 cell noCPT inconclusive, TDP1 cell CPT 16µM (no result: TDP1 inh)
O=C(NCCc1ccccc1)C1Cc2c(-c3ccc4c(c3)OCO4)ccnc2O1 (configuration not stated)	TDP1 cell noCPT 16µM, TDP1 cell CPT 21µM (no result: TDP1 inh)
COc1ccc(C(=O)N(c2ccc(C)cc2)S(=O)(=O)c2ccc(C)cc2)cc1	TDP1 cell noCPT 23µM, TDP1 cell CPT 18µM (no result: IL-1B inflam inh)
CC(=O)Nc1ccc(-c2ccnc3c2CC(C(=O)NCc2cccc(Cl)c2)O3)cc1 (configuration not stated)	TDP1 cell noCPT 2.3µM, TDP1 cell CPT 3.7µM (no result: TDP1 inh)
Oc1ccc(C(=Nc2ccccc2)c2ccccc2)c(O)c1	none (no result: TDP1 inh)
CC(=O)C1=CCC(c2ccc(C(C)C)cc2)N(S(=O)(=O)c2ccc(C)cc2)C1 (configuration not stated)	TDP1 cell noCPT inconclusive, TGFb SMAD3 inh inconclusive, IL-1B inflam inh inconclusive (no result: TDP1 inh)
Cn1ncc(C(=O)N2CCN(c3ccccc3)CC2)c1C1CCN(C(=O)OC(C)(C)C)CC1	none (no result: IL-1B inflam inh)
CC(=O)c1ccc(N2CCN(C(=S)Nc3ccccc3)CC2)cc1	TDP1 cell noCPT 20.6µM, TDP1 cell CPT inconclusive
COc1ccc(NC(=O)CN2C(=O)/C(=C3\SC(=S)N(C4CCS(=O)(=O)C4)C3=O)c3ccccc32)cc1 (configuration not stated)	TDP1 cell noCPT 18µM, IL-1B inflam inh inconclusive, TDP1 cell CPT 9.2µM
Cc1ccc(OCc2nc3ccccc3n2Cc2ccccc2Cl)cc1	TDP1 cell noCPT inconclusive, TGFb SMAD3 inh inconclusive, TDP1 cell CPT 21µM (no result: TDP1 inh, IL-1B inflam inh)
CCOc1ccc(S(=O)(=O)N2CCC(C(=O)NCc3ccccn3)CC2)cc1	none
N#Cc1ccc(Cl)cc1NC(=O)CN1C(=O)C(=O)N(CCC2=CCCCC2)C1=O	none (no result: TDP1 inh)
COc1cc(C=O)ccc1OCC(=O)N1CCCC1	none
Cc1ccc(C)c(Nc2nnc(-c3ccc(C)c(S(=O)(=O)N4CCN(C)CC4)c3)c3ccccc23)c1	TDP1 cell noCPT 23µM, TDP1 cell CPT inconclusive (no result: TDP1 inh, IL-1B inflam inh)
CC1CCN(S(=O)(=O)c2cccc(C(=O)N3CCN(c4ccc(F)cc4)CC3)c2)CC1	TDP1 cell noCPT inconclusive, TDP1 cell CPT 14.6µM
Cc1ccc(-n2c(SCC(=O)NCc3ccccc3)nc3n[nH]c(C)c3c2=N)cc1Cl	TDP1 cell noCPT 2.3µM, TGFb SMAD3 inh inconclusive, TDP1 cell CPT 4.1µM (no result: IL-1B inflam inh)
CCCc1ccc(C(=O)O)cc1	none (no result: HepG2 tox, TGFb SMAD3 inh, IL-1B inflam inh)
O=C(C1CCN(S(=O)(=O)N2CCC3(CC2)OCCO3)CC1)N1CCC(Cc2ccccc2)CC1	TDP1 cell noCPT inconclusive, IL-1B inflam inh -64.3, TDP1 cell CPT inconclusive
CCn1c(SCC(=O)Nc2oc(-c3ccccc3)c(-c3ccccc3)c2C#N)nnc1-c1ccncc1	TDP1 cell noCPT inconclusive, TDP1 cell CPT 13µM
CC1CC(C)CN(c2nc(NCc3ccco3)nc(N)c2[N+](=O)[O-])C1 (configuration not stated)	TDP1 cell noCPT 15µM, TDP1 cell CPT 16µM
COc1ccc(CNS(=O)(=O)c2ccc(-c3cc(C)no3)cc2)cc1	none
Cc1ccc(C(=O)O[C@H](C(=O)O)[C@@H](OC(=O)c2ccc(C)cc2)C(=O)O)cc1 (tested in a mixture with another compound)	none (no result: HepG2 tox, TDP1 cell noCPT, TGFb SMAD3 inh, IL-1B inflam inh, TDP1 cell CPT)
COc1ccc(C(=O)N/N=C/C(Br)=C/c2ccccc2)cc1	TDP1 cell noCPT 15µM, IL-1B inflam inh -58, TDP1 cell CPT 13µM

Source: PubChem BioAssay
